Screening results (PubChem)
Compounds with a hit are over-represented: about 1.4% of the library has one in this group of screens.
TPT1 inhibitor: C. albicans TPT1 enzyme inhibition | recombinant caTPT1, FP RNA substrate dephosphorylation | inhibition, % at 5 µM | actives 0.81% (n = 300,000);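 active = inhibition above the mean of all tested compounds plus 3 SD, set per screening campaign, cut at about 24% in these data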;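 note: plate controls were DMSO alone for no effect and ferristatin control at 100 nM for full effect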
HNF4A DNA FP: change in binding of human HNF4 alpha to DNA. P41235. HNF4a-FITC DNA binding, fluorescence polarization, 1 h. activity change, % at 10 µM. actives 0.3% (n = 360,000); in the data active = activity change above about 30%, passing the limit was not always enough
IDE inh: cellular human IDE inhibition; actives 0.41% (n = 320,000); inhibition, % at 5.59 µM; HEK cells, FAbetaB cleavage, fluorescence polarization; P14735;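 active = percent inhibition above the average of all tested compounds plus 3 SD, set per screening campaign, cut at about 16% in these data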;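 note: IDE supplied by intact live HEK cells; FP after avidin binding of uncleaved biotin substrate so inhibition keeps polarization high; 0% = DMSO wells and 100% = 60 µM reference IDE inhibitor Ii1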
Target sequence (P14735 whole entry, looked up): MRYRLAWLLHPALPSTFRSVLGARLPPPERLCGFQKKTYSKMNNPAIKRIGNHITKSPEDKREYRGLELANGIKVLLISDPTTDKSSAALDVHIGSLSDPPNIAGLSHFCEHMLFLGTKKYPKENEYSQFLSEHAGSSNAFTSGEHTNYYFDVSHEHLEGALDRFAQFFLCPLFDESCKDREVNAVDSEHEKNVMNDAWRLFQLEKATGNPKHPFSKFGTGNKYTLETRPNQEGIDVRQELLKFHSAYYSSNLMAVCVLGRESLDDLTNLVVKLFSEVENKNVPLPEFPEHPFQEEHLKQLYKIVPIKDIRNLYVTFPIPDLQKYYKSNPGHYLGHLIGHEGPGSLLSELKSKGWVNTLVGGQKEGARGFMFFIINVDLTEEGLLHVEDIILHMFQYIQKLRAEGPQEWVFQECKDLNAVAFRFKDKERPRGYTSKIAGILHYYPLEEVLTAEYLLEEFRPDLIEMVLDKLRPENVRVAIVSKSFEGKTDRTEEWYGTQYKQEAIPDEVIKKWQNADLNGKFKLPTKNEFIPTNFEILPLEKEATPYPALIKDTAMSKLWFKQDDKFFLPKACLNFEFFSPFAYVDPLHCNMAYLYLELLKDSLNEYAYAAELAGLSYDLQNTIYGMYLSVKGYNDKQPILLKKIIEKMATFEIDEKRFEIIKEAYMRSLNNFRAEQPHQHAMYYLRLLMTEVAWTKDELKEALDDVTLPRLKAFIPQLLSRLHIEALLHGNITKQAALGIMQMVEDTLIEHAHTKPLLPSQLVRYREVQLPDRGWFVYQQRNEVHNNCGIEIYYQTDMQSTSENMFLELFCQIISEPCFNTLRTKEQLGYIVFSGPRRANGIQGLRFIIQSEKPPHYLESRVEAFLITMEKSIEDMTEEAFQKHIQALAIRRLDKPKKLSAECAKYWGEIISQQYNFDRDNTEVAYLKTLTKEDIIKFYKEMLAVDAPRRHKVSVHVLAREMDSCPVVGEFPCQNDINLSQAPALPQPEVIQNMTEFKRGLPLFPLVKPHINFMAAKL
CRFR2-BP ag: agonists of human CRF-binding protein/CRF-R2 receptor complex; HEK293 CRF-R2/CRF-BP, calcium dye fluorescence (FLIPR); percent of saturating CRF peptide response; activation, % at 13.2 µM; actives 0.46% (n = 350,000);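 active = activation of at least 50%, plus an integration ratio under a set limit after plate pattern correction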;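 note: plate controls were neutral control wells without compound for no effect and CRF at EC100 for full effect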
IDE cell activ: activators of human insulin-degrading enzyme in cells | P14735 | HEK cells, FAbeta-B cleavage, fluorescence polarization; 0% vehicle, 100% cell-free pure enzyme wells | activation, % at 5.96 µM | actives 0.073% (n = 340,000) | AID 493087;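 active = activation above the mean of all tested compounds plus 3 SD, set per screening campaign, cut at about 17% in these data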
Starred values were filed as active, the others as inactive.

What do the screens show for `C/C(=C\C=C(C#N)C#N)c1cc(C#N)c(N)o1`?
HNF4A DNA FP: 172.4; CRFR2-BP ag: 64.2*; IDE cell activ: -41.2

What do the screens show for `COc1ccccc1N1CCN(C2CCCN(C(=O)CCc3ccccn3)C2)CC1` (configuration not stated)?
HNF4A DNA FP: -3.2; CRFR2-BP ag: -0.6; IDE cell activ: -9.1

Results for COc1ccc(/C=N/n2c(C)nc3c([nH]c4ccccc43)c2=O)cc1CN1CCCC(C)(C)C1 ?
TPT1 inhibitor: -1.2; HNF4A DNA FP: 0.5; IDE inh: -0.3; CRFR2-BP ag: 3.9; IDE cell activ: -6.5

Results for COc1ccc(OC)c(NC(=O)Nc2nc(C(N)c3ccccc3Cl)cs2)c1 (configuration not stated) ?
HNF4A DNA FP: -0.6

How did CC(Oc1ccc(Cl)cc1)C(=O)NNC(=S)NC(=O)c1ccco1 (configuration not stated) do in these assays?
TPT1 inhibitor: -3.3; HNF4A DNA FP: 1.5; IDE inh: 0.1; CRFR2-BP ag: 134.6*; IDE cell activ: -0.1

Results for COc1ccccc1-c1noc(CCCC(=O)NC2CCCCC2)n1 ?
TPT1 inhibitor: -0.5; HNF4A DNA FP: 4.1; IDE inh: 0.4; CRFR2-BP ag: -2.4; IDE cell activ: -0.7

What do the screens show for `Cc1ccc(CNC(=O)c2cccc3c2C(=O)c2ccc(N4CCCCC4)cc2S3(=O)=O)cc1`?
HNF4A DNA FP: 37.7*; IDE inh: 10.0; CRFR2-BP ag: 57.2*; IDE cell activ: -5.1

How did N#C/C(=C\c1ccc(OCc2ccccc2)cc1)C(=O)Nc1nc2c(s1)CCN(Cc1ccccc1)C2 do in these assays?
TPT1 inhibitor: 5.3; HNF4A DNA FP: 28.0; IDE inh: 8.4; CRFR2-BP ag: 30.1; IDE cell activ: 2.7

Results for CCn1cc(C(=O)NCc2ccco2)c(=O)c2ccc(C)nc21 ?
TPT1 inhibitor: -2.1; HNF4A DNA FP: 2.5; IDE inh: -5.0; CRFR2-BP ag: -0.4; IDE cell activ: -3.1

What do the screens show for `C#CCOCCOCCOCCNc1nc(N2CCN(C(=O)CCCCCCCCCCNC(=O)[C@H](CCCCN)n3cc(C[C@@H](C)CC)nn3)CC2)nc(N2CCN(C(=O)CCCCCCCCCCNC(=O)[C@H](CCCN=C(N)N)n3cc(C[C@@H](C)CC)nn3)CC2)n1`?
TPT1 inhibitor: -1.5; HNF4A DNA FP: 213.3; IDE inh: -9.5; CRFR2-BP ag: 3.6; IDE cell activ: 47.3*

What do the screens show for `CCc1ccc(C(=O)/C=C/c2ccc([N+](=O)[O-])o2)cc1`?
TPT1 inhibitor: 13.5; HNF4A DNA FP: 3.0; IDE inh: 2.5; CRFR2-BP ag: -0.9; IDE cell activ: 2.9

How did COc1ccc(-c2c(C)c3ccc(O)cc3oc2=O)cc1OC do in these assays?
TPT1 inhibitor: 4.7; HNF4A DNA FP: 1.8; IDE inh: 1.4; CRFR2-BP ag: -1.4; IDE cell activ: 5.5

Results for CCN1CC=C2C(C#N)=C(N)C(C#N)(C#N)C(CCc3ccccc3)C2C1 (configuration not stated) ?
TPT1 inhibitor: -17.2; HNF4A DNA FP: -39.9; IDE inh: 4.6; CRFR2-BP ag: 56.5*; IDE cell activ: 3.7

How did Cc1c2ccccc2nc2c(F)c(NCCO)c(F)c(F)c12 do in these assays?
TPT1 inhibitor: -53.3; HNF4A DNA FP: -34.7; IDE inh: -3.3; CRFR2-BP ag: 19.0; IDE cell activ: 6.4

Results for CCCCNc1c(-c2ccc(OC)c(Sc3ccc(OC)cc3)c2)nc2cnccn12 ?
HNF4A DNA FP: 8.1; IDE inh: 0.3; CRFR2-BP ag: 5.1; IDE cell activ: -0.1

What do the screens show for `C#CCOCCOCCOCCNc1nc(N2CCN(C(=O)CCCCCCCCCCNC(=O)[C@H]([C@@H](C)CC)n3cc(CCCCN=C(N)N)nn3)CC2)nc(N2CCN(C(=O)CCCCCCCCCCNC(=O)[C@@H]([C@H](C)O)n3cc(C)nn3)CC2)n1`?
TPT1 inhibitor: 3.0; HNF4A DNA FP: 186.0; IDE inh: -1.4; CRFR2-BP ag: -0.6; IDE cell activ: 50.6*

How did COc1ccc(-c2ccc3c(c2)[C@@H]2C[C@H](N(C)C(=O)C(C)(C)C)[C@H]([C@H](C)O)C(=O)N2CC3)cc1 do in these assays?
HNF4A DNA FP: 4.1; CRFR2-BP ag: -0.9; IDE cell activ: -0.4

How did COc1ccc2cc1Oc1ccc(cc1)C[C@H]1c3c(cc(OC)c4c3Oc3c(ccc5c3[C@H](C2)N(C)CC5)O4)CCN1C do in these assays?
HNF4A DNA FP: 76.4*; IDE inh: 2.1; CRFR2-BP ag: 3.5; IDE cell activ: 6.4

What do the screens show for `COc1ccc(C(=O)NC(NC(=O)c2ccc(OC)c(OC)c2)c2ccccc2F)cc1OC`?
TPT1 inhibitor: -1.5; HNF4A DNA FP: 44.7*; IDE inh: 11.9; CRFR2-BP ag: -1.5; IDE cell activ: 1.5
